Reference: PubChem BioAssay (EPA / NIEHS)
Records with an inconclusive call do not appear. The source made the active and inactive calls. The calls were made as follows, unless noted: active = hit-call score of the fitted dose curve at least 0.9, where 1 is the maximum; inactive = score below 0.9.

Legend:
[1] = BSK_LPS_PGE2: BioMAP Diversity Plus: LPS Assay for Prostaglandin E2 (PGE2) Biomarker Activity (AID 2283082); details: primary human HUVEC with PBMC; actives raise or lower the signal;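 as to AC50: secreted prostaglandin E2 measured by ELISA in LPS-stimulated co-culture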
Summary of the method: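 ELISA read-out of PGE2 from human umbilical vein endothelial cells co-cultured with peripheral blood mononuclear cells under LPS, 24 h post-dose. Gain or loss of signal scored relative to DMSO baseline.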

[2] = read-out: Macrophage colony-stimulating factor (MCSF), CSF1 (gene 1435); assay: BSK_LPS_MCSF: BioMAP Diversity Plus: LPS Assay for Macrophage colony-stimulating factor (MCSF) Biomarker Activity (AID 2283083); details: primary human HUVEC with PBMC; actives raise or lower the signal
Summary of the method: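 Bidirectional fit versus DMSO of ELISA-measured M-CSF in co-cultured human umbilical vein endothelial cells and PBMC, sampled 24 h after dosing.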

[3] = read-out: Tissue Factor, F3 (gene 2152); assay: BSK_LPS_TissueFactor: BioMAP Diversity Plus: LPS Assay for Tissue Factor Biomarker Activity (AID 2283084); details: primary human HUVEC with PBMC; actives raise or lower the signal
Summary of the method: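 Read-out: CD142 ELISA, 24 h. System: LPS-driven human endothelial/PBMC co-culture. Analysis: up- or down-signal fitted against DMSO.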

[4] = read-out: Vascular cell adhesion molecule 1 (VCAM1), VCAM1 (gene 7412); assay: BSK_LPS_VCAM1: BioMAP Diversity Plus: LPS Assay for Vascular cell adhesion molecule 1 (VCAM1) Biomarker Activity (AID 2283086); details: primary human HUVEC with PBMC; actives raise or lower the signal
Summary of the method: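 ELISA read-out of VCAM-1 at 24 h post-dosing in an LPS-driven HUVEC/PBMC primary human co-culture; gain or loss of signal fitted bidirectionally against DMSO baseline. Cytotoxicity tracked in parallel cultures by SRB total-protein staining.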

[5] = read-out: CD38, CD38 (gene 952); assay: BSK_SAg_CD38: BioMAP Diversity Plus: SAg Assay for CD38 Biomarker Activity (AID 2283087); details: primary human HUVEC with PBMC; actives raise or lower the signal
Summary of the method: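 Measures CD38 on a human endothelial/PBMC co-culture driven by SEB and TSST-1, 24 h after compound exposure, using ELISA with fluorescence detection; DMSO defines baseline for bidirectional curve fitting.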

[6] = read-out: CD40, CD40 (gene 958); assay: BSK_SAg_CD40: BioMAP Diversity Plus: SAg Assay for CD40 Biomarker Activity (AID 2283088); details: primary human HUVEC with PBMC; actives raise or lower the signal
Summary of the method: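 Endpoint derived by fitting increases or decreases versus DMSO controls. CD40 is detected by fluorescence ELISA in a human vascular co-culture of endothelium and PBMC at 24 h.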

[7] = read-out: CD69, CD69 (gene 969); assay: BSK_SAg_CD69: BioMAP Diversity Plus: SAg Assay for CD69 Biomarker Activity (AID 2283089); details: primary human HUVEC with PBMC; actives raise or lower the signal;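 as to AC50: cell surface CD69 protein quantified by ELISA with fluorescence detection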
Summary of the method: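 HUVEC co-cultured with PBMC were dosed with chemical, and CD69 was measured by ELISA with fluorescence read-out 24 h later. Bidirectional curve fitting used DMSO as negative control and activity baseline.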

[8] = read-out: Monocyte Chemoattractant Protein-1 (MCP1), CCL2 (gene 6347); assay: BSK_SAg_MCP1: BioMAP Diversity Plus: SAg Assay for Monocyte Chemoattractant Protein-1 (MCP1) Biomarker Activity (AID 2283090); details: primary human HUVEC with PBMC; actives raise or lower the signal
Summary of the method: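 Values derive from bidirectional fitting of ELISA-measured MCP1 against DMSO controls. Readings were taken 24 h after dosing human vascular endothelial cells co-cultured with peripheral blood mononuclear cells under superantigen stimulation.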

[9] = read-out: E-selectin (Homo sapiens) (UniProt P16581); assay: BSK_SAg_Eselectin: BioMAP Diversity Plus: SAg Assay for Eselectin Biomarker Activity (AID 2283091); details: primary human HUVEC with PBMC; actives raise or lower the signal
Summary of the method: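 Endpoint values derive from bidirectional fitting relative to DMSO, using ELISA-measured E-selectin in a human vascular co-culture (umbilical vein endothelium plus PBMC) sampled 24 h after dosing.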

[10] = read-out: Monokine induced gamma interferon (MIG), CXCL9 (gene 4283); assay: BSK_SAg_MIG: BioMAP Diversity Plus: SAg Assay for Monokine induced gamma interferon (MIG) Biomarker Activity (AID 2283092); details: primary human HUVEC with PBMC; actives raise or lower the signal
Summary of the method: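 HUVEC plus human PBMC co-culture, chemicals dosed and MIG (CXCL9) quantified by ELISA at 24 h. Bidirectional curve fitting against DMSO as negative control and baseline, so both gain and loss of signal count as activity.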

[11] = BSK_SAg_PBMCCytotoxicity: PBMC Cytotoxicity Assessment in the BioMAP Diversity Plus: SAg Assay (AID 2283093); details: primary human HUVEC with PBMC;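 also: PBMC viability measured as Alamar Blue reduction fluorescence at 546/580 nm; fitted both ways against DMSO so a hit may be loss or gain of signal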;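 as to AC50: PBMC superantigen activated with SEB plus TSST-1 one hour after compound addition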
Summary of the method: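 Alamar Blue reduction (6 h, 546/580 nm) reports PBMC cytotoxicity after 90 h superantigen activation (SEB, TSST-1; 20 ng/mL final each) with 1 h compound pre-treatment. Gain or loss of signal fitted versus DMSO.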

[12] = read-out: Interleukin-8 (IL8), CXCL8 (gene 3576); assay: BSK_SAg_IL8: BioMAP Diversity Plus: SAg Assay for Interleukin-8 (IL8) Biomarker Activity (AID 2283094); details: primary human HUVEC with PBMC; actives raise or lower the signal
Summary of the method: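 HUVEC/PBMC co-culture, 24 h post-dose; IL-8 by ELISA. Gain or loss of signal fitted bidirectionally vs DMSO baseline.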

[13] = BSK_SAg_Proliferation: Cell Proliferation Assessment in the BioMAP Diversity Plus: SAg Assay (AID 2283095); details: primary human HUVEC with PBMC;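 also: relative cell number as total protein by SRB absorbance in sub-confluent culture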
Summary of the method: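 HUVEC/PBMC co-culture, 96-well. TCA-fixed (10%), 0.1% SRB stain, A560 at 96 h. Protein content used as viability readout; bidirectional fitting vs DMSO control.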

[14] = read-out: Tumor necrosis factor (Homo sapiens) (UniProt P01375); assay: BSK_LPS_TNFa: BioMAP Diversity Plus: LPS Assay for Tumour Necrosis Factor alpha (TNFa) Biomarker Activity (AID 2283085); details: primary human HUVEC with PBMC; actives raise or lower the signal;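 as to AC50: TNFa protein level quantified by ELISA in the co-culture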
Summary of the method: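 HUVEC/PBMC co-culture, LPS-stimulated; 24 h post-dose; TNFa by ELISA; gain or loss of signal fitted bidirectionally vs DMSO baseline.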

[15] = target: human CYP19A1, CYP19A1 (gene 1588) (UniProt P11511); assay: NVS_ADME_hCYP19A1: NovaScreen (NVS) CYP450-related Enzyme Activity (ADME) Assay for human CYP19A1 (AID 2283098; active = hit-call score of the fitted dose curve at least 0.9, where 1 is the maximum)
Summary of the method: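 Compounds were first screened at 10 uM in duplicate against purified enzyme, with a fluorogenic substrate and fluorescence intensity detection after 0.5 h. Inhibition appears as reduced signal against acetonitrile control.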

[16] = target: human CYP1A2, CYP1A2 (gene 1544) (UniProt P05177); assay: NVS_ADME_hCYP1A2: NovaScreen (NVS) CYP450-related Enzyme Activity (ADME) Assay for human CYP1A2 (AID 2283102; active = hit-call score of the fitted dose curve at least 0.9, where 1 is the maximum)
Summary of the method: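 Inhibition scored as decrease in fluorescent product versus acetonitrile negative control. Enzyme: insect-cell recombinant human CYP1A2, substrate-specific, cell-free. Reading at 0.5 h; 10 uM duplicate initial screen with positive and negative controls on every plate.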

[17] = BSK_SAg_SRB: Viability Assessment in the BioMAP Diversity Plus: SAg Assay (AID 2283096); details: primary human HUVEC with PBMC;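 also: cells read one day after compound addition; hits may be either gain or loss of signal compared with DMSO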
Summary of the method: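 This overt-cytotoxicity endpoint quantifies protein in human endothelial/PBMC co-cultures at 24 h using SRB absorbance (560 nm) after trichloroacetic acid fixation. Values reflect signal change from the DMSO negative control, fitted bidirectionally.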

[18] = target: human CYP2B6, CYP2B6 (gene 1555) (UniProt P20813); assay: NVS_ADME_hCYP2B6: NovaScreen (NVS) CYP450-related Enzyme Activity (ADME) Assay for human CYP2B6 (AID 2283101; active = hit-call score of the fitted dose curve at least 0.9, where 1 is the maximum)
Summary of the method: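 Recombinant human CYP2B6 with fluorogenic substrate, read by fluorescence intensity 1 h after dosing. Primary screen in duplicate at 10 uM, actives followed in concentration series; signal loss relative to acetonitrile control.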

Measured: AC50

Sequence of E-selectin (Homo sapiens) (P16581 whole entry, looked up): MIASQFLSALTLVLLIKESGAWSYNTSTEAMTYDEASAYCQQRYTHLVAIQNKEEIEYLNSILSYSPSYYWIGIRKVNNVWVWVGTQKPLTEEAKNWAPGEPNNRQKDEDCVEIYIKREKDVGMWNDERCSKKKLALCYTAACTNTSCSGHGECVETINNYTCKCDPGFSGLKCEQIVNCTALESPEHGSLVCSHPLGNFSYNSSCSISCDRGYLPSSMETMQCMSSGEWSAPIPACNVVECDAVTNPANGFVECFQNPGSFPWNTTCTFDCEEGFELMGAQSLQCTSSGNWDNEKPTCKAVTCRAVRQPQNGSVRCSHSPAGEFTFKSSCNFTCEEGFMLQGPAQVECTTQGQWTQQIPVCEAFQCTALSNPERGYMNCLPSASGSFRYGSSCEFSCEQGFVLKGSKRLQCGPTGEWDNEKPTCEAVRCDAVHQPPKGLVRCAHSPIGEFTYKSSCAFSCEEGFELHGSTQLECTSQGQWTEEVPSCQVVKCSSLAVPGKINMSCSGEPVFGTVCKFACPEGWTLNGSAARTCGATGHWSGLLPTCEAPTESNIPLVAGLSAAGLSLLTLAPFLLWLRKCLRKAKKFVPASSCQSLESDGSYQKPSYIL
Sequence of human CYP1A2, CYP1A2 (gene 1544) (P05177 whole entry, looked up): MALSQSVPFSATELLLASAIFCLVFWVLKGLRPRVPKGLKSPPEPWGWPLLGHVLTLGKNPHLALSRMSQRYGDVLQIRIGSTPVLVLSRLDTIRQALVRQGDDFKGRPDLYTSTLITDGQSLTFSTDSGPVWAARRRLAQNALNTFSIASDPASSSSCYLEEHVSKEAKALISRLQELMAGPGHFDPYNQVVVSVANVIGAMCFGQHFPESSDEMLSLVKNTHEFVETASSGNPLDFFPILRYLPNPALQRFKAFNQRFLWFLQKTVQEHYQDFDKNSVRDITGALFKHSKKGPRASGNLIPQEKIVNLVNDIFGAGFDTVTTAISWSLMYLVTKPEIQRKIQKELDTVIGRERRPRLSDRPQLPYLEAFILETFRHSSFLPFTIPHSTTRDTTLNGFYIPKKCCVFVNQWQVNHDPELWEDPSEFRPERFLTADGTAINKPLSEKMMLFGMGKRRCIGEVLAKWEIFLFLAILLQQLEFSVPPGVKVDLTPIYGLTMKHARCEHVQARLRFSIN
Sequence of Tumor necrosis factor (Homo sapiens) (P01375 whole entry, looked up): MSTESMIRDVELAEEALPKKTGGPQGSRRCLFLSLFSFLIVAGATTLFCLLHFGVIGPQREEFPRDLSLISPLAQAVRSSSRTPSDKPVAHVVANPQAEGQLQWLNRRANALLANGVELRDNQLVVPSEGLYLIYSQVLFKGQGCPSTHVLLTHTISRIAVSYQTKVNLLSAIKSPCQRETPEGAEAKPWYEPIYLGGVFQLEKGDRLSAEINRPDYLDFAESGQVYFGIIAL
Sequence of human CYP2B6, CYP2B6 (gene 1555) (P20813 whole entry, looked up): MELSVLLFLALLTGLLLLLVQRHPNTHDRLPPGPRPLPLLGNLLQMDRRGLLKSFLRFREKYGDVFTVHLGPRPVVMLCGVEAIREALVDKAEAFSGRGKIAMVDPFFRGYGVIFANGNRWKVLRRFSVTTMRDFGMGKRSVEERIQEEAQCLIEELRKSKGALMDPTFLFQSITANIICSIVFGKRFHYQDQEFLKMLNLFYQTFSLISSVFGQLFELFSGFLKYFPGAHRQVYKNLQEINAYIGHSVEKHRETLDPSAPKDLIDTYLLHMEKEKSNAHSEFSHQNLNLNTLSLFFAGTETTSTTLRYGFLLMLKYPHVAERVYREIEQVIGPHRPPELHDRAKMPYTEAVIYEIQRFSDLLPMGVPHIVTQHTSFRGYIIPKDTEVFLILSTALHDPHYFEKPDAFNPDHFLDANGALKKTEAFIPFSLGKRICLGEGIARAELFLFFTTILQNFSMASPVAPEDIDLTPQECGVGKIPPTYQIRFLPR
Sequence of human CYP19A1, CYP19A1 (gene 1588) (P11511 whole entry, looked up): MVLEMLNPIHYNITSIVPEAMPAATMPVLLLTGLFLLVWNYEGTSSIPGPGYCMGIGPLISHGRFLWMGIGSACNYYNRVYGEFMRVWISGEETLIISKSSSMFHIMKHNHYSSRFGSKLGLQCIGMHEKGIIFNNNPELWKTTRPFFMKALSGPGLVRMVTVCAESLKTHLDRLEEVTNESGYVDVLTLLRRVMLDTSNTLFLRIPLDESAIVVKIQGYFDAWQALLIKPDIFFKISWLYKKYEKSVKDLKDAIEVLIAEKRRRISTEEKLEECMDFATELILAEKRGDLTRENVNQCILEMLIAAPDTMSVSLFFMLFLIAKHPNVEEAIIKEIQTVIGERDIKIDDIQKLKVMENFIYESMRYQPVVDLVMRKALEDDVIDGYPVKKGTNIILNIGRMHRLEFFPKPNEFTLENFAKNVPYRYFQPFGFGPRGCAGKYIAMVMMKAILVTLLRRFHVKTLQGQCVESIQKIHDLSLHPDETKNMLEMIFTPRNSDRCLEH

CN[C@H]1CC[C@@H](c2ccc(Cl)c(Cl)c2)c2ccc(S(N)(=O)=O)cc21
active: [2] 30.1 µM | [3] 32.2 µM | [4] 20 µM | [5] 27.7 µM | [6] 29.3 µM | [7] 26.1 µM | [8] 25.2 µM | [9] 20 µM | [10] 31.2 µM | [11] 20.5 µM | [12] 13.8 µM | [13] 12.4 µM
inactive: [1]

CCCCc1ccc2c(n1)[C@@H](c1ccc(OC)cc1C[C@H](C)C(=O)O)[C@H](C(=O)O)[C@H]2c1ccc2c(c1)OCO2
inactive: [1] | [2] | [3] | [4] | [5] | [6] | [7] | [8] | [9] | [10] | [11] | [12]

Cc1cccc(Nc2cc(Cl)nc(SCC(=O)O)n2)c1C
inactive: [1] | [2] | [3] | [14] | [5] | [6] | [7] | [8] | [9] | [10] | [11] | [13]

Cc1c(C(=O)O)c(O)cc2c1C(=O)c1c(O)c([C@@H]3O[C@H](CO)[C@@H](O)[C@H](O)[C@H]3O)c(O)c(O)c1C2=O
inactive: [1] | [2] | [3] | [14] | [5] | [6] | [7] | [8] | [9] | [10] | [11] | [13] | [15]

Oc1ccc2ccccc2c1N=Nc1ccccc1
inactive: [2] | [3] | [5] | [6] | [7] | [8] | [11]
active: [1] 2.4 µM | [14] 1.98 µM | [9] 4.27 µM | [13] 12.2 µM

Cc1nc(C)nc(N2C[C@@H](C)N(c3ccnc([C@@H](C)O)n3)[C@@H](C)C2)n1
inactive: [1] | [2] | [3] | [5] | [6] | [7] | [8] | [9] | [11]

O=C(O)Cc1ccccc1Nc1c(Cl)cccc1Cl
active: [1] 0.291 µM | [2] 16.6 µM | [13] 15.6 µM
inactive: [3] | [5] | [6] | [7] | [8] | [9] | [10] | [11] | [12] | [16]

Oc1ccc2c(c1)OC[C@@H](N1CCC(O)(c3ccc(F)cc3)CC1)[C@H]2O
inactive: [1] | [2] | [3] | [5] | [6] | [7] | [8] | [9] | [10] | [11] | [12] | [17] | [16]
active: [18] 6.22 µM

CC(C)(C)c1cc(O)c(C(C)(C)C)cc1O
inactive: [2] | [3] | [5] | [12] | [17]
active: [1] 9.44 µM | [6] 11.7 µM | [7] 5.55 µM | [8] 5.94 µM | [9] 7.31 µM | [11] 8.8 µM | [13] 27.8 µM

CCOC(=O)C(C)(C)Oc1ccc(Cl)cc1
inactive: [1] | [2] | [3] | [5] | [6] | [7] | [8] | [9] | [11] | [12] | [17]

C[C@]12C=CC(=O)C=C1CC[C@@H]1[C@@H]2C(=O)C[C@@]2(C)[C@H]1CC[C@]2(O)C(=O)CO
inactive: [1] | [2] | [3] | [5] | [6] | [7] | [8] | [9] | [10] | [11] | [12] | [17]

Clc1cc(Cl)c(Cl)cc1Cl
inactive: [1] | [2] | [3] | [5] | [6] | [7] | [8] | [9] | [11] | [12] | [13]

CCCCCCOCCO
inactive: [1] | [2] | [3] | [5] | [6] | [7] | [8] | [9] | [11] | [12] | [13] | [17]

O=c1[nH]cc(F)c(=O)[nH]1
inactive: [1] | [2] | [3] | [5] | [6] | [7] | [8] | [9] | [11] | [12] | [17]
active: [13] 2.48 µM

CCNc1cccc(C)c1
inactive: [1] | [2] | [3] | [5] | [6] | [7] | [8] | [9] | [11]

Cc1cc(=O)[nH]c(=S)[nH]1
inactive: [1] | [2] | [3] | [5] | [6] | [7] | [8] | [9] | [11] | [12] | [13] | [17]

O=[N+]([O-])C(CO)(CO)CO
inactive: [1] | [2] | [3] | [5] | [6] | [7] | [8] | [9] | [11]

NS(=O)(=O)c1cc2c(cc1Cl)NCNS2(=O)=O
inactive: [1] | [2] | [3] | [5] | [6] | [7] | [8] | [9] | [11]

CNC(=O)[C@H]1O[C@@H](n2cnc3c(NCc4cc(Cl)ccc4OCc4cc(C)no4)ncnc32)[C@H](O)[C@@H]1N
inactive: [1] | [2] | [3] | [5] | [6] | [7] | [8] | [9] | [11] | [12] | [17]

O=C(N[C@@H](Cc1ccccc1)[C@@H](O)C(=O)N1C[C@@H](O)[C@@H](O)C1)c1cc2cc(Cl)ccc2[nH]1
inactive: [1] | [2] | [3] | [4] | [5] | [6] | [7] | [8] | [9] | [11] | [13] | [16]

C1CCC(SSC2CCCCC2)CC1
inactive: [1] | [2] | [3] | [8] | [10] | [12] | [17]
active: [5] 20 µM | [6] 27 µM | [7] 20 µM | [9] 32.7 µM | [11] 16.1 µM
